Potency data for 96 molecules are collected here from PubChem BioAssay AID504834 (National Center for Advancing Translational Sciences (NCATS), 2011).

Hit rate of the full screen: of about 320,000 compounds, about 22,000 (6.9%) were called active. Inconclusive results (about 27%) are left out. Calls follow the shape of the dose curve; as a rule, active = well fitted inhibition curve with a large enough effect; inconclusive = small, poorly fitted or top-dose-only effect, or another doubt; inactive = no such curve, though single readings can be large or run the other way. The entries come from a sample that favours actives as a whole. Where a call stands in place of a potency, no number is given. Where a SMILES comes first, the peptide text is derived from it. [ ]: non-standard residue; d: D form. The star is where a group is joined. PhAc = O=C(Cc1ccccc1)*
Potency is read from the fitted curve at half-maximal effect.

This assay is described as follows: Primary qHTS for delayed death inhibitors of the malarial parasite plastid, 96 hour incubation. Conditions: P. falciparum luciferase reporter growth; series mostly up to 28.7 µM. The gist of the method: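 Two parasite generations (96 h, 37 C, 5% CO2) of compound exposure in infected erythrocytes (0.05% parasitemia, 2% hematocrit). Luciferase-reporter P. falciparum; decreased luminescence indicates inhibited growth, aimed at apicoplast-acting delayed death.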
For orientation: In qHTS, concentration-response curves come from the screen itself.
For the molecule `CCN(CC(=O)NCc1cccs1)S(=O)(=O)c1ccc(NC(C)=O)cc1`, the Potency entry is “inactive”. The value for `CC(C)Oc1ccc(C(CC(=O)N2CCOCC2)C(C)C)cc1` (stereo unspecified) was “inactive”; that for `Cc1ccc(NC(=O)c2cc3ccccc3o2)cc1` was “inactive”. As for `CN(Cc1nc2ccccc2s1)C(=O)c1ccc(F)cc1`, the entry is “inactive”; as for `COc1cccc(CNC(=O)C2CC(=O)N(C3CCCCCCC3)C2)c1` (stereo unspecified), “inactive”; as for `O=C(CCc1nc(-c2ccccc2)no1)Nc1cccc(C(=O)NC2CC2)c1`, “inactive”. As for `Cc1ccc(-n2cc(CN(C)Cc3nccn3C)c(-c3cccc(C)c3)n2)cc1`, the Potency is 3.7 µM (active). The value for `CN(C)CCCN(C(=O)COc1ccccc1)c1nc2c(Cl)cccc2s1` was “inactive”; that for `CSc1ccccc1NC(=O)COC(=O)CCCOc1ccc(C)cc1` was “inactive”. As for `Cc1csc(NC(=O)CSc2nc(=O)cc(N)n2-c2ccc(F)cc2)n1`, the entry is “inactive”; as for `Cc1cccc(-n2cc(CN3CCN(C(=O)c4ncn[nH]4)CC3)c(-c3cccc(F)c3)n2)c1`, “inactive”; as for `CC(C)OC(=O)c1sc2nc3c(cc2c1N)C(=O)CCC3`, 5.22 µM (active). The value for `CN(C)S(=O)(=O)c1cccc(C(=O)OCC(=O)N2CCCC2=O)c1` was “inactive”.

Regarding `CCOC(=O)c1sc(NC(=O)C2CSC3(C)CCC(=O)N23)nc1C` (stereo unspecified), the Potency entry is “inactive”.

Consider `CCOC(=O)CC1(NC(=O)c2cc(COc3cncc(Cl)c3)on2)CCCCC1`, for which the Potency result was “inactive”.

For the molecule `COC(=O)c1cn(C)c2ccc(S(=O)(=O)N3CC(C)CC(C)C3)cc2c1=O` (stereo unspecified), the Potency is 3.7 µM (active). As for `Cc1cccc(NC(=O)C2CCN(S(=O)(=O)c3cccc4cccnc34)CC2)c1`, the figure is 5.86 µM (active). With `Oc1cccc(C2c3[nH]c4ccccc4c3CCN2Cc2cnn(-c3ccccc3)c2)c1` (stereo unspecified), the Potency entry is “inactive”.

Consider `O=C(O)c1ccccc1N=N/C(=N/Nc1cc(S(=O)(=O)O)ccc1O)c1ccccc1`, for which the Potency result is “inactive”. The value for `Cc1cc(NC(=O)COc2ccc([N+](=O)[O-])cc2)no1` was “inactive”; that for `Cc1ccc(C(C)C)cc1OCCN1CCCC1` was “inactive”. For `CCOC(=O)c1sc2nc(C)[nH]c(=O)c2c1C`, the Potency entry is “inactive”. The value for `O=C(C1CCCO1)N1CCN(S(=O)(=O)c2ccc(Br)cc2)CC1` (stereo unspecified) was “inactive”; that for `Cc1cc(OC(C)C(=O)Nc2ccc(S(=O)(=O)Nc3onc(C)c3C)cc2)cc(C)c1Cl` (stereo unspecified) was 8.28 µM (active). The value for `CCC1S/C(=N/N=C/c2ccco2)NC1=O` (stereo unspecified) was “inactive”; that for `Cc1ccccc1NC(=O)Cn1c(=O)n(CC2CCCO2)c(=O)c2ccccc21` (stereo unspecified) was 2.33 µM (active). The value for `Cc1cc(NC(=O)c2ccccc2C)no1` was “inactive”; that for `CN(CC1CCCN(CCc2cccc(C(F)(F)F)c2)C1)C(=O)c1ccc2nc[nH]c2c1` (stereo unspecified) was “inactive”. Consider `CCc1ccc(C(=O)NC(=S)Nc2ccccc2N2CCOCC2)cc1`, for which the Potency entry is “inactive”.

In the case of `O=C1[C@H]2[C@@H](c3ccc(F)cc3)N3C(=O)N(c4ccc(C(F)(F)F)cc4)C(=O)[C@@]3(Cc3ccccc3)[C@H]2C(=O)N1C1CCCCC1`, the Potency was 5.22 µM (active). The value for `CCn1c(=N)n(CC(=O)c2cccc(OC)c2)c2ccccc21` was “inactive”; that for `O=C(N/N=C\C1CC=CCC1)c1ccc(Br)o1` (stereo unspecified) was “inactive”; that for `Cc1ccc(C(=O)OCC(=O)N2CC(C)CC(C)C2)cc1S(=O)(=O)N1CCCCC1` (stereo unspecified) was “inactive”. For `CCCOc1ccc2c3c(c(=O)oc2c1OCCC)CCC3`, the Potency is 6.57 µM (active). The value for `Cc1noc(C)c1COc1ccc(C(=O)NCCOc2ccccc2)cc1` was “inactive”. As for `COc1ccc(C)cc1-n1nnnc1SCC(=O)c1cc(C)n(Cc2ccco2)c1C`, the figure is 10.4 µM (active); as for `O=C(CCS(=O)(=O)c1ccc2c(c1)NC(=O)CS2)NCc1ccccc1Cl`, “inactive”; as for `CCc1nn(CCCC(=O)NC(C)c2ccccc2)c(=O)c2cc3occc3n12` (stereo unspecified), “inactive”. On to `COc1ccc(N2CCN(C(=O)CSc3ncnc4c3cnn4-c3ccc(OC)cc3)CC2)cc1`, for which the Potency entry was “inactive”. Take `CC(C)N(C(=O)c1ccc(-c2ccccc2F)cc1)C(C)C`: the Potency is 4.65 µM (active). The value for `CC(C)c1nc(SCC(=O)Nc2cccc(C(=O)O)c2)c2c3c(sc2n1)CCCC3` was “inactive”; that for `O=C(O[C@H]1[C@H](Cc2ccccc2)NS(=O)(=O)[C@H]2C[C@@H]3C=C[C@]12O3)c1ccc([N+](=O)[O-])cc1` was “inactive”. Regarding `O=C(O)C1CCCCC1C(=O)N1CCN(S(=O)(=O)c2ccc(F)cc2)CC1` (stereo unspecified), the Potency result is “inactive”. Consider `Cc1ccc2nc(Nc3ccccc3)cc(C)c2c1`, for which the Potency result is “inactive”. Regarding `CC(=O)N/C(=N/c1nc(C)cc(C)n1)Nc1ccc(F)cc1F`, the Potency entry is “inactive”. For the molecule `CCOC(=O)c1cc(C(C)C)sc1NC(=O)COC(=O)c1nccnc1N`, the Potency entry is “inactive”. As for `CC(C)C[C@@H](NC(=O)[C@H]1CCCN1C(=O)Cc1ccccc1)C(N)=O` (PhAc-[dP]-[dL]-NH2), the entry is “inactive”. Take `Cc1ccc(CNC(=O)c2ccc(CS(=O)Cc3cccc(Cl)c3)o2)cc1` (stereo unspecified): the Potency entry is “inactive”. `COc1cc(/C=C(/NC(=O)c2ccc(Cl)cc2Cl)C(=O)O)cc(OC)c1OC`: the Potency entry is “inactive”. The value for `CC(C)Oc1ccc(/C=N/NC(=O)c2nnn(-c3nonc3N)c2CN(C)C2CCCCC2)cc1` was “inactive”; that for `O=C(COC(=O)c1ccc(F)cc1)NCCCc1ccccc1` was “inactive”; that for `CCOc1ccccc1-c1cc(C(=O)N2CCOCC2)c2ccccc2n1` was “inactive”.

Take `Cc1ccccc1N1CCN(C2CCCN(C(=O)c3cn4c(C)cccc4n3)C2)CC1` (stereo unspecified): the Potency entry was “inactive”. The value for `O=C(Nc1cccc(-c2nc3ccccc3[nH]2)c1)c1ccc(C(=O)Nc2cccc(-c3nc4ccccc4[nH]3)c2)cc1` was 0.37 µM (active); that for `Cc1cc(C)n(-c2ccc(NC(=O)C3CCCCN3C(=O)c3cccs3)cc2)n1` (stereo unspecified) was “inactive”. The value for `Cc1ccc(C)c(NC(=O)COC(=O)CSc2ccccc2)c1` was “inactive”. As for `CCCc1cc(=O)oc2c(C)c(OCC(=O)NCc3ccccn3)ccc12`, the entry is “inactive”; as for `Cn1cnnc1SCc1nnc(-c2ccccc2Br)o1`, “inactive”; as for `Cc1ccc(-c2nc(-c3cccnc3)sc2CC(=O)Nc2ccc(C)c(Cl)c2)cc1`, 11.7 µM (active).

Turning to `Cc1nc2ccc(S(=O)(=O)N(C)CC(=O)NC(C)c3ccccc3)cc2s1` (stereo unspecified), the Potency result is “inactive”. Consider `O=C(c1cc(COc2ccc(F)cc2F)on1)N1CCOCC1`, for which the Potency entry is “inactive”. On to `CCOCCCNC(=O)c1ccc(CS(=O)(=O)c2cccc(C(F)(F)F)c2)o1`, for which the Potency entry was “inactive”. The value for `Cc1ccc(S(=O)(=O)N(C)C)cc1NC(=O)c1ccc(-n2cncn2)c([N+](=O)[O-])c1` was “inactive”; that for `N#Cc1ccsc1NC(=O)CN1CCN(S(=O)(=O)c2cc(Cl)ccc2Cl)CC1` was 4.15 µM (active). The value for `Cc1cc(-c2ccc(C)c(S(=O)(=O)NCCCN(Cc3ccccc3)C(C)C)c2)on1` was “inactive”. The value for `COC(=O)N/N=C/c1c[n+]([O-])c2ccccc2[n+]1[O-]` was “inactive”; that for `COc1ccccc1C(=O)NCCC(=O)NN1C(=O)NC2(CCCCC2)C1=O` was “inactive”. In the case of `COc1cc(OC)cc(C(=O)NCCSCc2ccc(Cl)cc2)c1`, the Potency result was “inactive”.

As for `COc1cccc(Nc2nnc(SCC(=O)N3CC(=O)Nc4ccccc43)s2)c1`, the Potency was 4.65 µM (active). As for `CCOC(=O)N1CCN(C(=O)COC(=O)c2cccc(S(C)(=O)=O)c2)CC1`, the entry is “inactive”.

`COc1cccc(C(=O)NNC(=O)/C=C/c2ccccc2)c1`: the Potency entry is “inactive”. The value for `CCC(=O)c1cn(CCOc2ccccc2OC)c2ccccc12` was 13.1 µM (active); that for `O=C(Nc1ccc(O)cc1)c1ccc(NC(=O)c2ccco2)cc1` was “inactive”; that for `CC(C)c1c(C(=O)N/N=C/c2ccccc2C(=O)O)nnn1-c1nonc1N` was “inactive”. As for `NC(=O)c1sc2nc3c(c(-c4ccccc4)c2c1N)CCC3`, the entry is “inactive”; as for `COc1ccc(OCc2cc(C(=O)N3CCCC3)no2)c2ccccc12`, “inactive”; as for `CN1C(=O)C2(OCCCO2)c2cc(Cl)ccc21`, “inactive”. As for `Cc1ccc(-c2csc(SCC(=O)Nc3cc(C)on3)n2)cc1`, the entry is “inactive”; as for `Cc1cccc([C@@H]2[C@@H]3C(=O)N(Cc4ccccc4)C(=O)[C@@H]3[C@]3(Cc4ccc(Cl)cc4)C(=O)N(c4cccc(Cl)c4)C(=O)N23)c1`, “inactive”.

Turning to `Cn1c(=O)c2c(n(Cc3ccccc3)c1=O)NC(=O)C2CC(=O)N1CCc2ccccc2C1` (stereo unspecified), the Potency is 11.7 µM (active). The value for `CN(C)S(=O)(=O)c1ccc(C(=O)NCCN=C2NS(=O)(=O)c3ccccc32)cc1` was “inactive”; that for `O=C1CCNCCN1[C@H](CO)Cc1ccccc1` was “inactive”. The value for `O=C(COc1ccc(S(=O)(=O)N2CCOCC2)cc1Cl)N1CCOCC1` was “inactive”. As for `Cc1ccc(C(=O)NNC(=O)C(C)Oc2ccc3ccccc3c2)o1` (stereo unspecified), the entry is “inactive”; as for `CCC(=O)N1CCc2cc(S(=O)(=O)NC(C(=O)N3CCc4ccccc4C3)C(C)C)ccc21` (stereo unspecified), “inactive”; as for `CN(C)S(=O)(=O)c1ccc(Cl)c(NC(=O)COC(=O)CC(NC(N)=O)c2ccc(Cl)cc2)c1` (stereo unspecified), “inactive”. Turning to `CSc1nc(C)nc(C2CC2)c1C#N`, the Potency result was “inactive”.

In the case of `CN1CCN(C(=O)C(=O)c2cn(CC(=O)N3CCCC3)c3ccccc23)CC1`, the Potency result was “inactive”. As for `COc1cccc(NC(=O)N2CCCC2C(=O)NC2CCCCC2)c1` (stereo unspecified), the entry is “inactive”; as for `COc1cc2c(cc1OC)C(C(=O)NCc1ccco1)C1c3ccccc3CCN1C2=O` (stereo unspecified), 3.29 µM (active); as for `CC12C(=O)N(c3ccccc3)C(=O)C1C(c1ccccc1)N1CCCN12` (stereo unspecified), “inactive”. On to `CC(C)c1nc2cc(C(=O)NC(C)c3cnn(C)c3)ccc2o1` (stereo unspecified), for which the Potency result was “inactive”. As for `O=C(Nc1ccc(-c2csc(Nc3cccc(C(F)(F)F)c3)n2)cc1)c1cccc(C(F)(F)F)c1`, the figure is 8.28 µM (active); as for `CN(C)/N=C/c1cn(-c2ccccc2)nc1-c1cccnc1`, “inactive”. As for `CC(Oc1ccccc1)C(=O)Nc1oc(-c2ccco2)c(-c2ccco2)c1C#N` (stereo unspecified), the entry is “inactive”; as for `CCCCn1c(N)c(N(CC(C)C)C(=O)c2cnc(C)cn2)c(=O)[nH]c1=O`, “inactive”.
